Assay results: the antibiotic and cytotoxicity screens of Wong et al. (2023)
Among all 39,000 compounds or so, about 1,500 (3.8%) were called active. The list comes from a sample in which actives are over-represented; it also holds similar structures and randomly drawn compounds.

system: HSkMC (human skeletal muscle cells); assay: cytotoxicity call (relative viability < 0.9); details: 10 µM

Compound | cytotoxicity call
C[C@H]1CN([C@@H](C)CO)C(=O)c2cc(NC(=O)Nc3ccccc3)ccc2O[C@H]1CN(C)Cc1ccc(C(F)(F)F)cc1 | inactive
C[C@H](CO)N1C[C@H](C)[C@@H](CN(C)S(=O)(=O)c2cn(C)cn2)OCc2cn(nn2)CCCC1=O | inactive
COc1ccc(C[C@H](NC(=O)[C@H](C)NC(=O)CN2CCOCC2)C(=O)N[C@@H](Cc2ccccc2)C(=O)[C@@]2(C)CO2)cc1 | active
C[C@@H]1CCCCO[C@H](CN(C)C(=O)Nc2ccccc2)[C@H](C)CN([C@@H](C)CO)C(=O)c2cc(NS(=O)(=O)c3ccccc3)ccc2O1 | inactive
C[C@H]1CN([C@@H](C)CO)C(=O)Cc2cc(NC(=O)Nc3ccc(C(F)(F)F)cc3)ccc2O[C@@H]1CN(C)Cc1ccccc1 | inactive
CN1C(=O)c2cc(NC(=O)Cc3cccs3)ccc2OC[C@H]2O[C@H](CC(=O)NCCCN3CCOCC3)CC[C@@H]21 | inactive
COc1ccccc1-c1cccc(-c2nc(C(=O)Nc3nccs3)cc3c2[C@H](CCO)N(C(=O)CC2CC2)C3)c1 | inactive
CCCCCc1ccccn1 | inactive
Nc1ncnc2c1c(I)cn2[C@H]1O[C@@H](CO)[C@@H](O)[C@@H]1O | inactive
COc1ccc2c3c(n(c2c1)C)[C@@H](CO)N(C[C@]13CN(C1)C(=O)Nc1cccc(c1)F)C(=O)C1CCOCC1 | inactive
C[C@@H]1CN([C@@H](C)CO)C(=O)c2cc(NC(=O)Nc3ccc(C(F)(F)F)cc3)ccc2O[C@@H](C)CCCCO[C@H]1CN(C)Cc1ccc(C(F)(F)F)cc1 | inactive
Cc1noc(C)c1S(=O)(=O)Nc1ccc2c(c1)CC(=O)N([C@H](C)CO)C[C@H](C)[C@@H](CN(C)Cc1ccc(-c3ccccc3)cc1)O2 | active
Cc1ccc(-c2cnc3c(c2)C(=O)N([C@@H](C)CO)C[C@H](C)[C@@H](CN(C)C(=O)Cc2ccncc2)O3)cc1 | inactive
CC[C@H](C)n1ncn(-c2ccc(N3CCN(c4ccc(OC[C@H]5CO[C@](Cn6cncn6)(c6ccc(Cl)cc6Cl)O5)cc4)CC3)cc2)c1=O | active
Cc1noc(C)c1S(=O)(=O)N(C)C[C@H]1Oc2ccc(NC(=O)C3CCCCC3)cc2CC(=O)N([C@H](C)CO)C[C@@H]1C | inactive
COc1ccc(S(=O)(=O)N(C)C[C@@H]2Oc3c(NS(=O)(=O)c4ccc(C)cc4)cccc3C(=O)N([C@@H](C)CO)C[C@@H]2C)cc1 | inactive
COCC(=O)N[C@@H]1C[C@H](CO)[C@H](O)C1 | inactive
C[C@@H]1CN([C@@H](C)CO)C(=O)Cc2cc(NC(=O)Nc3ccccc3)ccc2O[C@@H]1CN(C)C(=O)Nc1ccc(C(F)(F)F)cc1 | inactive
Cc1onc(-c2ccccc2)c1C(=O)NC1C(=O)N2C1SC(C)(C)C2C(=O)[O-].[Na+] (stereo not drawn) | inactive
C[C@H](CO)N1C[C@H](C)[C@@H](CN(C)S(C)(=O)=O)Oc2cc(C#CCN(C)C)ccc2S1(=O)=O | inactive
Cc1ncc([N+](=O)[O-])n1C | inactive
O=C(C[C@H]1C[C@H]2c3cc(NC(=O)NC4CCCC4)ccc3O[C@H]2[C@H](CO)O1)NCc1ccc(-c2ccccc2)cc1 | inactive
CN1C(=O)c2cc(NC(=O)C3CCOCC3)ccc2OC[C@@H]2O[C@@H](CC(=O)NCc3ccccc3F)CC[C@H]21 | inactive
COc1ccc(CN(C)C[C@@H]2OCCCC[C@@H](C)Oc3ccc(NC(=O)Nc4ccc(C(F)(F)F)cc4)cc3C(=O)N([C@H](C)CO)C[C@@H]2C)cc1 | active

Compound | cytotoxicity call
C[C@@H]1CN([C@@H](C)CO)C(=O)c2cc(NC(=O)Cn3cnnn3)ccc2O[C@@H]1CN(C)Cc1ccc(C(F)(F)F)cc1 | inactive
C[C@H](CO)N1C[C@H](C)[C@H](CN(C)Cc2ccc(C(F)(F)F)cc2)OCCCC[C@H](C)Oc2ccc(NC(=O)Nc3ccc4c(c3)OCO4)cc2C1=O | inactive
Cc1noc(C)c1NC(=O)Nc1ccc2c(c1)C(=O)N([C@H](C)CO)C[C@@H](C)[C@H](CN(C)CC1CC1)OCCCC[C@@H](C)O2 | inactive
CN1CCN(C(=O)C[C@@H]2C=C[C@@H](NS(=O)(=O)c3cccc(F)c3)[C@@H](CO)O2)CC1 | inactive
C=CCN1C(=O)[C@@]2(O[C@@H](CCO)[C@H]([Si](C)(C)c3ccc(OC)cc3)[C@H]2C)c2cc(N(C=O)c3ccccc3)ccc21 | active
C[C@@H]1CN([C@@H](C)CO)C(=O)c2cc(N(C)C)ccc2O[C@H]1CN(C)S(C)(=O)=O | inactive
C[C@H](CO)N1C[C@H](C)[C@H](CN(C)C(=O)Nc2ccc(C(F)(F)F)cc2)OCCCC[C@H](C)Oc2ccc(NS(=O)(=O)c3cn(C)cn3)cc2C1=O | inactive
C[C@@H]1CN([C@H](C)CO)C(=O)c2c(c3ccccc3n2C)-c2ccccc2CO[C@@H]1CN(C)Cc1ccc(C(F)(F)F)cc1 | active
CC(C)NC(=O)N(C)C[C@H]1Oc2ccc(NC(=O)c3ccncc3)cc2CC(=O)N([C@H](C)CO)C[C@H]1C | inactive
C[C@@H]1CN([C@H](C)CO)C(=O)c2c(c3ccccc3n2C)-c2ccccc2CO[C@@H]1CN(C)C(=O)[C@H](C)c1ccccc1 | active
Nn1c(-c2ccncc2)nncc1=O | inactive
C[C@@H]1CN([C@H](C)CO)C(=O)c2cccc(NC(=O)Nc3ccc(C(F)(F)F)cc3)c2O[C@@H]1CN(C)Cc1ccc(Oc2ccccc2)cc1 | active
COc1ccccc1C#Cc1ccc2c(c1)O[C@@H](CN(C)Cc1ccncc1)[C@@H](C)CN([C@H](C)CO)S2(=O)=O | inactive
C[C@@H]1CCCCO[C@@H](CN(C)C(=O)Nc2ccc3c(c2)OCO3)[C@H](C)CN([C@H](C)CO)C(=O)c2cc(NC(=O)NC3CCCCC3)ccc2O1 | inactive
COC(=O)c1ccc(Cn2cc(C(=O)NO)nn2)o1 | inactive
O=C(C[C@H]1CC[C@@H]2[C@H](COC[C@@H](O)CN2C(=O)c2cccnc2)O1)NCC1CC1 | inactive
COc1cccc(-c2cn(CC[C@H]3CC[C@H](NC(=O)CN(C)C)[C@H](CO)O3)nn2)c1 | inactive
C[C@H](CO)N1C[C@H](C)[C@@H](CN(C)Cc2ccc(C(F)(F)F)cc2)OCCCC[C@H](C)Oc2ccc(NS(=O)(=O)c3ccc(F)cc3)cc2C1=O | inactive
C[C@@H]1CN([C@@H](C)CO)C(=O)c2cc(NS(C)(=O)=O)ccc2O[C@@H]1CN(C)Cc1ccc(C(F)(F)F)cc1 | inactive
C[C@H]1CN([C@@H](C)CO)C(=O)c2cc(/C=C/c3ccccc3)cnc2O[C@@H]1CN(C)S(=O)(=O)c1cn(C)cn1 | inactive
COc1ccccc1C#Cc1ccc2c(c1)O[C@@H](CN(C)Cc1cncnc1)[C@H](C)CN([C@@H](C)CO)S2(=O)=O | active
COc1ccc(NC(=O)N(C)C[C@@H]2Oc3ncc(C#C[C@H](C)O)cc3C(=O)N([C@H](C)CO)C[C@@H]2C)cc1 | inactive
Cc1noc(C)c1S(=O)(=O)N(C)C[C@H]1Oc2ccc(NC(=O)Cc3cn(C)c4ccccc34)cc2CC(=O)N([C@H](C)CO)C[C@H]1C | inactive
CC(=N)NCc1cccc(CN)c1 | inactive
